Bioassay records (PubChem)
IDE cell activ – human IDE activators in live cells, primary screen, fluorescence polarization, HEK cells, FAbeta-B substrate | FAbeta-B cleavage; 0% vehicle, 100% cell-free pure enzyme wells | actives 0.073% (n = 340,000) | AID 493087, 2011 | Insulin-degrading enzyme (Homo sapiens), P14735 | activation, % at 5.96 µM;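 active = activation above the mean of all tested compounds plus 3 SD, set per screening campaign, cut at about 17% in these data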
Target sequence (P14735 whole entry, looked up): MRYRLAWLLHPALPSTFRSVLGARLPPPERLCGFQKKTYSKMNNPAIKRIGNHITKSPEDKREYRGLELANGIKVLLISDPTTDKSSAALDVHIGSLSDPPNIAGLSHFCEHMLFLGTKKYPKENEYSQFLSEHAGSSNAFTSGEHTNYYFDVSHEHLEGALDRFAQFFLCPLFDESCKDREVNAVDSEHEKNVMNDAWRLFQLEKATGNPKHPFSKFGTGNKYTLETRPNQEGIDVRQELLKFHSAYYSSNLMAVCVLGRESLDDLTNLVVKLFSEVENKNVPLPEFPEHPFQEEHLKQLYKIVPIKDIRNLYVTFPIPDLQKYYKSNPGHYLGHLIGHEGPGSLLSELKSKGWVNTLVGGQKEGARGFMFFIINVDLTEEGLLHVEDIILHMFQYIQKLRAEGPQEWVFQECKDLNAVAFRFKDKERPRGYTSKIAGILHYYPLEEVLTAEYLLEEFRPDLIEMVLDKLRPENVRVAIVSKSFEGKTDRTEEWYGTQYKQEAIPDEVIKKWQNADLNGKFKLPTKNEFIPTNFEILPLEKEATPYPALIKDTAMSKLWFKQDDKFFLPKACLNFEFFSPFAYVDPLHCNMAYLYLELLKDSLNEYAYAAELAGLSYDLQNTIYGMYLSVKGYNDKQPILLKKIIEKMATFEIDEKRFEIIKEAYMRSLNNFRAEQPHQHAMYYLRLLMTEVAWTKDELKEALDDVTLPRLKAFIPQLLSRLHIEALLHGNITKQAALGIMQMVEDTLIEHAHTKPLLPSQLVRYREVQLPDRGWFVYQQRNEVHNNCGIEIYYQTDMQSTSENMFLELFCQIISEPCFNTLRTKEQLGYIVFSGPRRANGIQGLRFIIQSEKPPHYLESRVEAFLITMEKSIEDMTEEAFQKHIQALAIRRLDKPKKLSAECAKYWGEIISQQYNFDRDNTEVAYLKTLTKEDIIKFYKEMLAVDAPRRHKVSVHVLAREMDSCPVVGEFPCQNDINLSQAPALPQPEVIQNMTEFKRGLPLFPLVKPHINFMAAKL
RTF Ca sens inh – cardiac RTF calcium sensitivity inhibitors, primary screen, biochemical, IANBD-TnC fluorescence, EC70 calcium; Troponin I, cardiac muscle (Homo sapiens) + Troponin T, cardiac muscle (Homo sapiens) + …; IANBD-labeled cardiac RTF, Ca2+ fluorescence; inhibition, % at 7.15 µM; actives 0.12% (n = 340,000);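 active = inhibition above the mean inhibition of all tested compounds plus 3 SD, cut at about 17% in these data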;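 also: assay run at fixed EC70 calcium of 1.6 mM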
RTF Ca sens act – cardiac RTF calcium sensitivity activators, primary screen, biochemical, IANBD-TnC fluorescence, EC20 calcium; actives 0.24% (n = 340,000); IANBD-labeled TnC RTF fluorescence at EC20 calcium; 0% EC20 calcium, 100% full calcium; activation, % at 7.2 µM; AID 493008, 2010;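 active = activation above the mean over all tested compounds plus 3 SD, cut at about 30% in these data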;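 also: rise in fluorescence read as greater calcium sensitivity of cardiac thin filaments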
IDE inh – human IDE inhibitors in live cells, primary screen, fluorescence polarization, HEK cells, FAbetaB substrate. Insulin-degrading enzyme (Homo sapiens), P14735. inhibition, % at 5.59 µM. actives 0.41% (n = 320,000). FAbetaB cleavage;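 active = percent inhibition above the average of all tested compounds plus 3 SD, set per screening campaign, cut at about 16% in these data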;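 also: IDE supplied by intact live HEK cells; FP after avidin binding of uncleaved biotin substrate so inhibition keeps polarization high; 0% = DMSO wells and 100% = 60 µM reference IDE inhibitor Ii1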
CRFBP-R2 agonist – agonists of CRF-BP/CRF-R2 complex, primary screen, cell-based, HEK293, calcium dye fluorescence, uHTS | CRF-binding protein / CRF receptor 2 complex (human) | calcium dye fluorescence (FLIPR); percent of saturating CRF peptide response | activation, % at 13.2 µM | actives 0.46% (n = 350,000);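 active = activation of at least 50%, plus an integration ratio under a set limit after plate pattern correction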;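 also: plate controls were neutral control wells without compound for no effect and CRF at EC100 for full effect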
CRFR2-BP antag – antagonists of CRF-BP/CRF-R2 complex, primary screen, cell-based, HEK293, calcium dye fluorescence, uHTS | CRF-induced calcium fluorescence | inhibition, % at 11.8 µM | actives 0.59% (n = 350,000);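 active = inhibition of the ligand-induced calcium signal above about 50% at the single tested concentration, limit read from the data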
Active calls of the source: *; . = no result given. Most compounds without a hit are left out; they make up all but 1.5% or so of the library.

SMILES	IDE cell activ	RTF Ca sens inh	RTF Ca sens act	IDE inh	CRFBP-R2 agonist	CRFR2-BP antag
O=C1S/C(=C\c2ccc(N3CCOCC3)o2)C(=O)N1Cc1c(F)cccc1Cl	-29.5	-42.8	100.1*	13.8	15.9	-29.4
CC(=O)c1sc(NC(=O)C2(F)C(F)(F)C(F)(F)C(F)(F)C(F)(F)C2(F)F)nc1C	-4.5	-1.6	-12.4	-7.4	49.3	66.2*
OCCNc1ncnc2c1cnn2Cc1ccccc1	-1.6	-2.2	-6.3	.	5.8	19.3
O=C(NCc1cccc(Cl)c1)c1cccc(S(=O)(=O)N2CCCC2)c1	-1.6	6.1	1.4	-5.8	86.9*	-52.1
CC(=O)Nc1ccccc1OCC(=O)c1cc(C)n(Cc2cccs2)c1C	-0.5	-6.7	14.0	1.4	160.7*	-89.2
Cc1cccc(NC(=O)c2cc(S(=O)(=O)c3ccccc3)ccc2Cl)c1	5.8	-1.4	3.2	1.3	0.6	62.0*
COc1ccc(N/N=C(/N=Nc2nc(C)cc(=O)[nH]2)c2ccccc2)cc1	9.5	-6.4	0.9	3.0	7.8	56.6*
O=C(CC1SC(=O)N(c2ccccc2)C1=O)Nc1ccccc1 (stereo unspecified)	-9.7	-8.5	4.1	-3.5	4.6	-20.3
Cc1ccc(-n2c(SCC(=O)N3CCOCC3)nnc2-c2cccnc2)cc1	-2.0	-10.2	-6.7	8.0	0.7	-9.6
O=C1CSC(c2cccc(F)c2)N1c1c(F)cccc1F (stereo unspecified)	2.0	-1.0	1.9	0.5	-3.7	41.8
COc1cc2c(cc1OC)-c1cc(Nc3ccc(C(=O)O)cc3)nc(=O)n1CC2	4.0	0.9	0.1	4.0	0.1	117.3*
COc1ccc(OC)c(NC(=O)C(=O)NNC(=O)C23CC4CC(CC(C4)C2)C3)c1	.	.	.	4.3	55.0*	21.5
Clc1ccc(-n2cc(COCc3ccccc3)nn2)cc1	11.6	13.1	1.5	-2.0	-4.0	63.3*
COc1ccc(CN(C)Cc2nc3scc(-c4ccccc4)c3c(=O)[nH]2)cc1OC	3.3	-17.6	0.2	2.1	0.3	59.8*
COc1ccc(Nc2cc3n(c(=O)n2)CCc2cc(OC)c(OC)cc2-3)cc1	2.2	-2.9	-3.4	-0.2	0.8	32.4
COc1ccc(NC(=O)C(=O)NNC(=O)c2cccs2)c(OC)c1	-2.6	-0.8	-6.9	-1.3	-5.2	74.8*
COc1ccccc1C1SCCN1S(=O)(=O)c1ccccc1 (stereo unspecified)	.	.	.	.	-1.3	107.7*
CCOC(=O)C(Cc1ccccc1)NC(=O)CCc1nnc2ccc(N3CCCC3)nn12 (stereo unspecified)	5.2	-3.1	3.0	2.9	-0.4	57.7*
CCCn1c(=N)n(CC(O)COc2ccc(C)cc2)c2ccccc21 (stereo unspecified)	-5.1	-4.2	11.7	1.6	0.1	50.9*
O=C(O)c1ccc(COc2ccc3c(c2)CCC3)cc1	9.5	9.7	0.6	2.9	0.3	0.3
Oc1[nH]c2ccccc2c1N=Nc1ccccc1Cl	-4.5	-89.3	64.8*	.	123.6*	-96.5
CC(Oc1ccc(Br)cc1)C(=O)Nc1ccc(S(=O)(=O)N(C)C2CCN(C)CC2)cc1 (stereo unspecified)	3.4	4.3	-3.6	-3.9	95.8*	-23.7
O=C(COC(=O)C1C2CC3OC(=O)C1C3C2)Nc1ccccc1 (stereo unspecified)	4.5	7.6	-0.5	4.6	-1.5	5.6
Cc1c(C(=O)N2CC(C)OC(C)C2)[nH]c2ccc(Br)cc12 (stereo unspecified)	4.7	0.3	7.4	.	-0.6	-12.1
CCc1cccc(C)c1N=Cc1c(O)c2ccccc2oc1=O	4.2	-3.3	-9.5	-0.7	0.3	-13.6
SMILES	IDE cell activ	RTF Ca sens inh	RTF Ca sens act	IDE inh	CRFBP-R2 agonist	CRFR2-BP antag
CC(=O)Nc1ccc(C(F)(F)F)cc1Cl	-3.9	-6.9	-3.1	-1.2	1.0	-15.8
COc1ccc(NC(=O)C(=O)NNC(=O)c2cccs2)cc1	0.4	-4.3	2.6	-2.4	0.4	7.4
Cc1n[nH]c(=S)n(/N=C/c2cccs2)c1=O	-1.2	-0.8	1.7	-1.1	0.6	115.2*
Cc1ccc(C2C(C#N)=C(N)Oc3cc(N)ccc32)cc1 (stereo unspecified)	-0.1	1.0	-10.0	5.9	-2.1	-17.6
COc1cc(NC(=O)N2CCNC2=O)cc(C(=O)Nc2cccc(C(F)(F)F)c2)c1	38.0*	-4.6	1.2	1.6	1.8	-10.0
O=C(Nc1ccc(C(=O)N2CCCC2)cc1)C1CCCCC1	4.2	-6.6	2.2	.	3.8	-1.5
COc1cccc(-c2ccc(C3=CC(=O)CC(C)(C)C3=O)cc2)c1OC	.	.	.	.	-0.9	2.9
COc1ccccc1CNC(=O)CC12CC3CC(CC(Br)(C3)C1)C2	6.9	6.9	-5.5	-3.7	0.9	5.6
Cc1ccc(NC(=O)CC2SC(=O)N(c3ccccc3)C2=O)cc1 (stereo unspecified)	2.4	-9.6	4.7	0.1	1.7	89.2*
CC(C)n1nnnc1SCC(=O)N(C)C1CCS(=O)(=O)C1 (stereo unspecified)	0.4	-2.0	0.7	1.5	-1.7	8.6
CC1=C/C(=C\c2ccc(Br)o2)C(=O)O1	8.9	-0.7	4.3	1.9	-1.1	0.6
COc1ccccc1-n1cnnc1SCC(=O)NCc1cccs1	-0.3	-14.8	4.8	1.0	0.6	82.5*
COc1ccc(-c2c(C(F)(F)F)[nH]n3c(=O)cc(-c4ccccc4)nc23)cc1	0.1	5.8	-9.3	1.3	-3.6	70.3*
CS(=O)(=O)c1ccccc1C(=O)Nc1ccccc1Cc1ccccc1	1.7	-5.5	-1.0	-1.0	-0.7	6.7
COC(=O)C1=C(N)c2c(F)cccc2C1(C#N)c1ccccc1 (stereo unspecified)	5.2	-12.7	2.0	0.8	-2.1	57.8*
O=C(NCCN1CCN(C(=O)NC2CCCCC2)CC1)NC1CCCCC1	4.8	-7.8	4.9	1.0	2.1	66.8*
CCOC(=O)C1CCCN(C(=O)CCn2nnnc2CN2CCOCC2)C1 (stereo unspecified)	1.5	1.5	-0.1	2.1	1.8	-13.2
O=C1S/C(=C\c2ccc(N3CCOCC3)o2)C(=O)N1c1ccccc1	-20.6	-17.5	45.0*	-4.7	6.0	-22.5
